Measurements taken from PubChem BioAssay (Tox21).
Records with an inconclusive call do not appear. Activity calls are given as the source filed them. Unless noted, calls follow the shape of the dose curve; as a rule, active = well fitted curve in the direction sought with a large enough effect in the repeat runs; inconclusive = weak or mixed curves; inactive = no such curve, though single readings can be large; an effect the other way counts as inactive or inconclusive.

Legend:
[1] = qHTS assay to identify small molecule antagonists of the estrogen related receptor (ERR) signaling pathway from Tox21 library - cell viability counter screen (AID 1224834); also: nearly all actives have a fitted effect of over 30% in size
Method in brief: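 Counter screen run in ERR cells (2,000 cells/well): cells pre-incubated 6 h, then treated with compounds for 17.5 h at 37 C. Fluorescence was read 30 min after CellTiter-Fluor addition.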

[2] = target: Luciferin 4-monooxygenase (Photinus pyralis) (UniProt P08659); assay: qHTS assay to identify small molecule inhibitors of firefly luciferase (AID 1224835); also: series mostly up to about 120 µM; nearly all actives have a fitted effect of over 25% in size
Method in brief: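 Quantitative HTS format; KM concentrations of both substrates. Purified P. pyralis FLuc activity quantified from luminescence images.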

[3] = qHTS assay to identify small molecule agonists of the constitutive androstane receptor (CAR) signaling pathway - cell viability counter screen (AID 1224836); also: series mostly up to about 92 µM; nearly all actives have a fitted effect of over 45% in size
Method in brief: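 Cell viability multiplexed with the CAR agonist screen: CellTiter-Fluor fluorescence after 23 hr at 37 C. HepG2-CYP2B6-hCAR cells got compounds at 15 concentrations with PK11195 at 0.75 uM final.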

[4] = qHTS assay to identify small molecule antagonists of the constitutive androstane receptor (CAR) signaling pathway - cell viability counter screen (AID 1224837); also: series mostly up to about 92 µM; nearly all actives have a fitted effect of over 45% in size
Method in brief: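 CITCO at 50 nM final was added alongside compounds (15 concentrations) to double-stable hCAR/CYP2B6-2.2kb HepG2 cells. Following 23 hr at 37 C, cell viability was quantified by CellTiter-Fluor fluorescence intensity.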

[5] = target: Nuclear receptor subfamily 1 group I member 3 (Homo sapiens) (UniProt Q14994); assay: qHTS assay to identify small molecule antagonists of the constitutive androstane receptor (CAR) signaling pathway (AID 1224838); also: nearly all actives have a fitted effect of over 40% in size
Method in brief: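 Inhibition of CITCO-driven (50 nM final) CYP2B6 reporter expression is measured in HepG2 cells stably carrying hCAR. Fifteen compound concentrations are applied for 24 h at 37 C, followed by luciferase luminescence.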

[6] = target: Nuclear receptor subfamily 1 group I member 3 (Homo sapiens) (UniProt Q14994); assay: qHTS assay to identify small molecule agonists of the constitutive androstane receptor (CAR) signaling pathway (AID 1224839); also: series mostly up to about 92 µM; nearly all actives have a fitted effect of over 15% in size
Method in brief: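 Luminescent ONE-Glo read-out after 24 hr, 37 C exposure of double-stable HepG2-CYP2B6-hCAR reporter cells to a 15-point compound series, in the presence of 0.75 uM PK11195 (final).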

[7] = qHTS assay to identify small molecule antagonists of the estrogen related receptor signaling pathway with the pleiotropic PPARgamma coactivator (PGC) from Tox21 10K library - cell viability counter screen (AID 1224840; active = well fitted cell-killing curve with a large enough effect in the repeat runs, not every such curve was filed as active; also: nearly all actives have a fitted effect of over 40% in size)
Method in brief: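 Readout: fluorescence intensity from CellTiter-Fluor after 30 min at 37 C/5% CO2. Preceded by 17.5 h treatment of PGC/ERR cells with DMSO-dissolved compounds, added 6 h post-seeding.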

[8] = qHTS assay to identify small molecule antagonists of the estrogen related receptor signaling pathway with the pleiotropic PPARgamma coactivator (PGC) from Tox21 10K library (AID 1224841; call rule not given here; also: series mostly up to about 92 µM; actives are mostly falling curves and most rising ones were filed inactive; nearly all actives have a fitted effect of over 50% in size)
Method in brief: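 One-Glo luminescence, measured after half an hour at room temperature, quantified reporter output of PGC/ERR cells. These had been plated at 2,000 per well, incubated 6 h, dosed with compounds in DMSO, then kept 18 h at 37 C.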

[9] = target: Thyrotropin receptor (Homo sapiens) (UniProt P16473); assay: qHTS assay to identify small molecule agonists of the thyroid stimulating hormone receptor (TSHR) signaling pathway (AID 1224843; calls by dose curve; also: nearly all actives have a fitted effect of over 45% in size)
Method in brief: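 Using 15 concentrations per compound in triplicate, cAMP production was monitored in TSHR-HEK293 cells after 30 min compound incubation at RT; HTRF reagents followed, with fluorescence intensity recorded after 1 h.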

[10] = qHTS assay to identify small molecule agonists of the estrogen related receptor signaling pathway with the pleiotropic PPARgamma coactivator (PGC) from Tox21 10K library (AID 1224842); also: nearly all actives have a fitted effect of over 15% in size
Method in brief: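 PGC/ERR reporter cells (NTP line) were seeded 2,000 per well, rested 6 h at 37 C/5% CO2, then pin-dosed with compounds in DMSO for 18 h at 37 C; luciferase read by One-Glo luminescence after 30 min at room temperature.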
% is scaled to controls: 0 for no effect and ±100 for the full control effect.

Sequence of Luciferin 4-monooxygenase (Photinus pyralis) (P08659 whole entry, looked up): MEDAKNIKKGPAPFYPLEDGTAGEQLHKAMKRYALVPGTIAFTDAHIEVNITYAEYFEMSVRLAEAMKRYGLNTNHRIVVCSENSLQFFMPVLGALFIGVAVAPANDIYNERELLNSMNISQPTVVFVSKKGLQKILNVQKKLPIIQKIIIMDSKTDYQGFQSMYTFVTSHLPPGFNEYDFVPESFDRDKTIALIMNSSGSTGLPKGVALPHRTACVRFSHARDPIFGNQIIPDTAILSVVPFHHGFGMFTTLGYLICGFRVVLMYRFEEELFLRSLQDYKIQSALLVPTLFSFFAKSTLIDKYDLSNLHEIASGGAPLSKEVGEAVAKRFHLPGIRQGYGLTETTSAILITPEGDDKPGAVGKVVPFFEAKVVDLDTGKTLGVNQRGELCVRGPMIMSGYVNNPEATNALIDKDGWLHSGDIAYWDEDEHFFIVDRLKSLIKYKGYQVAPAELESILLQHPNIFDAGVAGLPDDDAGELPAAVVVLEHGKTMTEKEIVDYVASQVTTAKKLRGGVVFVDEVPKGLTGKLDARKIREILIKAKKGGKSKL
Sequence of Thyrotropin receptor (Homo sapiens) (P16473 whole entry, looked up): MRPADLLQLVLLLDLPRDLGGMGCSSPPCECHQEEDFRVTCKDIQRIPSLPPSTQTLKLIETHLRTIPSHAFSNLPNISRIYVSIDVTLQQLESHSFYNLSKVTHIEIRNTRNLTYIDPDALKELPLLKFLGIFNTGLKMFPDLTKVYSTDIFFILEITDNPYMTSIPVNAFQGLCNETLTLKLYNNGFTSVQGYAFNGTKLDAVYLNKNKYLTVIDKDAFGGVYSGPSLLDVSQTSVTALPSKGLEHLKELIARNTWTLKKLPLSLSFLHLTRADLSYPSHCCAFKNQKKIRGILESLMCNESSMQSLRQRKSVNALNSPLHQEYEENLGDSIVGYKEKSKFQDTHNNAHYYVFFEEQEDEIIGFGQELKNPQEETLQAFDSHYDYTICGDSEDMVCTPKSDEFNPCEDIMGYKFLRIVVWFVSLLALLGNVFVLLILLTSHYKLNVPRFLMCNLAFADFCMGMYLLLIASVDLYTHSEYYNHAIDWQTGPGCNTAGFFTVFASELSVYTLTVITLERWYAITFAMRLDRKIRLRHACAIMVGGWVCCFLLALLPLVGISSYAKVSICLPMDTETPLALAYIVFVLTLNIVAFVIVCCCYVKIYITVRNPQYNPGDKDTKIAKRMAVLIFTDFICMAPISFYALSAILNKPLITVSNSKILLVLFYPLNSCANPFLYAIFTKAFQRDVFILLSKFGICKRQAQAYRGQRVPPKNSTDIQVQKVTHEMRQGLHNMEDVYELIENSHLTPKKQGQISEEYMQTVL
Sequence of Nuclear receptor subfamily 1 group I member 3 (Homo sapiens) (Q14994 whole entry, looked up): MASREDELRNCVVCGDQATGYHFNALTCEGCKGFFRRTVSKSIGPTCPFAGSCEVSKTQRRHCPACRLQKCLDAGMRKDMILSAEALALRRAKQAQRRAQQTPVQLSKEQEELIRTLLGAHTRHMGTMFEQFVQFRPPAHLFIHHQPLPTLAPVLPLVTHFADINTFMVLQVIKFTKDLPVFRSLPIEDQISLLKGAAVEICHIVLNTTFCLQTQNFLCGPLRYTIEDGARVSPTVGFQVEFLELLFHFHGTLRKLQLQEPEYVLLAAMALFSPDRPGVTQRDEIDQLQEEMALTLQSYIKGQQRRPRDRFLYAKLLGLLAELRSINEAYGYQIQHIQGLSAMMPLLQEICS

N[C@H]1CN(c2c(F)cc3c(=O)c(C(=O)O)cn(C4C[C@H]4F)c3c2Cl)CC12CC2 (stereo not given in full)
inactive: Potency [1] | Potency [2] | Potency [3] | Potency [4] | Potency [5] | Potency [6] | Potency [7] | Potency [8] | Potency [9]

CC1=CC(C)C(C=O)CC1 (stereo not given)
inactive: Potency [1] | Potency [2] | Potency [3] | Potency [4] | Potency [5] | Potency [6] | Potency [7] | Potency [8] | outcome [10] | Potency [9]

NC(=O)Nc1ccccc1
inactive: Potency [1] | Potency [2] | Potency [3] | Potency [4] | Potency [5] | Potency [6] | Potency [7] | Potency [8] | Potency [9]

CC1(C)CO[C@@H](CC(=O)O)CN1
inactive: Potency [1] | Potency [2] | Potency [3] | Potency [4] | Potency [5] | Potency [6] | Potency [7] | Potency [8] | Potency [9]

CCCCCCCCCCCCN(CCCCCCCCCCCC)CCCCCCCCCCCC
inactive: Potency [1] | Potency [2] | Potency [3] | Potency [4] | Potency [5] | Potency [6] | Potency [7] | Potency [8] | Potency [9]

COCCCOCCCOC
inactive: Potency [1] | Potency [2] | Potency [3] | Potency [4] | Potency [5] | Potency [6] | Potency [7] | Potency [8] | Potency [9]

O=C(CCCN1CCC(O)(c2cccc(C(F)(F)F)c2)CC1)c1ccc(F)cc1
inactive: Potency [1] | Potency [2] | Potency [3] | Potency [4] | Potency [5] | Potency [6] | Potency [7] | outcome [10] | Potency [9]

C=CCCCCCCCCC=O
inactive: Potency [1] | Potency [2] | Potency [3] | Potency [4] | Potency [5] | Potency [6] | Potency [7] | Potency [8] | Potency [9]

N[C@H](C(=O)O)c1ccc(O)cc1
inactive: viability change, negative = cytotoxic [1] -0.517% [at 19 µM] | activity change, negative = inhibition [2] -0.257% [at 23.6 µM] | viability change, negative = cytotoxic [3] -1.44% [at 19 µM] | activity change, negative = cytotoxicity [4] 4.98% [at 19 µM] | activity, negative = inhibition [5] -5.61% [at 19 µM] | activation [6] -0.259% [at 19 µM] | viability change, negative = cytotoxic [7] -4.51% [at 19 µM] | activity, negative = inhibition [8] 1.15% [at 19 µM] | Potency [9]

C=C(C)CS(=O)(=O)O
inactive: Potency [1] | Potency [2] | Potency [3] | Potency [4] | Potency [5] | Potency [6] | Potency [7] | Potency [8] | Potency [9]

O=C(O)Cc1ccc(CCNS(=O)(=O)c2ccc(Cl)cc2)cc1
inactive: Potency [1] | Potency [2] | Potency [3] | Potency [4] | Potency [5] | Potency [6] | Potency [7] | Potency [8] | Potency [9]

CC(C)(CC(=O)O)C(=O)O
inactive: Potency [1] | Potency [2] | Potency [3] | Potency [4] | Potency [5] | Potency [6] | Potency [7] | Potency [8] | Potency [9]

N#Cc1ccc(C2CCCc3cncn32)cc1 (stereo not given)
inactive: Potency [1] | Potency [2] | Potency [3] | Potency [4] | Potency [5] | Potency [6] | Potency [7] | Potency [8] | Potency [9]

O=C(O)CCCc1ccccc1
inactive: Potency [1] | Potency [2] | Potency [3] | Potency [4] | Potency [5] | Potency [6] | Potency [7] | Potency [8] | Potency [9]

Cc1sccc1Br
inactive: Potency [1] | Potency [2] | Potency [3] | Potency [4] | Potency [5] | Potency [6] | Potency [7] | Potency [8] | Potency [9]

CC(=O)c1ccccc1O
inactive: Potency [1] | Potency [2] | Potency [3] | Potency [4] | Potency [5] | Potency [6] | Potency [7] | Potency [8] | Potency [9]

O=C(O)COc1nn(Cc2ccccc2)c2ccccc12
inactive: Potency [1] | Potency [2] | Potency [3] | Potency [4] | Potency [5] | Potency [6] | Potency [7] | Potency [8] | Potency [9]

CCCCCCCCCCCCCC=O
inactive: viability change, negative = cytotoxic [1] 1.13% [at 8.39 µM] | activity change, negative = inhibition [2] 3.28% [at 10.5 µM] | viability change, negative = cytotoxic [3] -0.0726% [at 8.39 µM] | activity change, negative = cytotoxicity [4] 6.66% [at 8.39 µM] | activity, negative = inhibition [5] -13.4% [at 8.39 µM] | activation [6] -0.0217% [at 8.39 µM] | viability change, negative = cytotoxic [7] 5.18% [at 8.39 µM] | activity, negative = inhibition [8] 11.8% [at 8.39 µM] | activation [9] 4.61% [at 8.39 µM]

CC(C)(C)c1nnc(NS(=O)(=O)c2ccccc2)s1
inactive: Potency [1] | Potency [2] | Potency [3] | Potency [4] | Potency [5] | Potency [6] | Potency [8] | outcome [10] | Potency [9]

CC(=O)OC/C=C(\C)CC/C=C(\C)CCC=C(C)C
inactive: Potency [1] | Potency [2] | Potency [3] | Potency [4] | Potency [5] | Potency [6] | Potency [8] | Potency [9]

CC(C(=O)O)c1ccc(CC2CCCC2=O)cc1 (stereo not given)
inactive: Potency [1] | Potency [2] | Potency [3] | Potency [4] | Potency [5] | Potency [6] | Potency [7] | Potency [9]

c1cnc(N2CCN(Cc3ccc4c(c3)OCO4)CC2)nc1
inactive: Potency [1] | Potency [2] | Potency [3] | Potency [4] | Potency [5] | Potency [6] | Potency [7] | Potency [9]

COc1nc(N)nc2c1ncn2[C@@H]1O[C@H](CO)[C@@H](O)[C@@H]1O
inactive: Potency [1] | Potency [2] | Potency [3] | Potency [4] | Potency [5] | Potency [6] | Potency [8] | outcome [10] | Potency [9]

CC(=O)Nc1c(I)cc(I)c(C(=O)O)c1I
inactive: Potency [1] | Potency [2] | Potency [3] | Potency [4] | Potency [5] | Potency [6] | Potency [8] | outcome [10]

Oc1ccc(C2CNCCc3c2cc(O)c(O)c3Cl)cc1 (stereo not given)
inactive: Potency [1] | Potency [2] | Potency [3] | Potency [4] | Potency [5] | Potency [6] | Potency [7] | Potency [9]

C[C@H]1C[C@@H](O)CC(C)(C)C1
inactive: Potency [1] | Potency [2] | Potency [3] | Potency [4] | Potency [5] | Potency [6] | Potency [8] | outcome [10] | Potency [9]
